# “And” between values parts separate entries of the source, which are not always exact repeats. Identical values can stand only once. The whole screen tested about 410,000 compounds, of which about 5,100 (1.2%) were called active. Another 8% or so got no clear call; they are omitted. Calls come from the whole dose curve; tested in HEK293T cells. The list comes from a sample in which actives are over-represented; it also holds similar structures and randomly drawn compounds. Entries that show only a call come without a potency.
# Test: High Throughput Screening for Foot and Mouth Disease Virus Antivirals; note: read-out not given here; nearly all actives have a fitted effect of over 45% in size
# Details: FMDV antiviral cell-based qHTS; series mostly up to 57.9 µM
# Potency is the fitted concentration of half-maximal effect.
row,Structure (SMILES),Potency
1,COCCn1c(=O)c(CCc2ccccc2)nc2cncnc21,inactive
2,CC(=O)c1c(C)[nH]c(C(=O)COC(=O)c2cccc(S(=O)(=O)N(C)c3ccccc3)c2)c1C,11.2 µM (active)
3,Cn1c(=O)c2c(nc(NCCc3ccccc3)n2Cc2ccccc2Br)n(C)c1=O,inactive
4,Cc1ccc(Cl)cc1NC(=O)CSc1nc2ccccc2nc1Cc1ccccc1,inactive
5,NC(=O)c1sc(-c2ccsc2)cc1N,inactive
6,FC(F)(F)c1cccc(-c2cn[nH]c2C2CCCN(Cc3cccn3-c3ccccn3)C2)c1 (centres undefined),inactive
7,O=C(NCc1ccco1)C1(c2ccc(Cl)cc2)CCCC1,inactive
8,O=c1c(-c2cccs2)nc2cnc(Oc3ccccc3)nc2n1-c1ccccc1,inactive
9,CC(C)(O)CCC(O)[C@@](C)(O)C1CC[C@]2(O)C3=CC(=O)C4CC(O)C(O)C[C@]4(C)C3CC[C@]12C (some centres undefined),inactive
10,CCn1ccnc1C[C@@H]1COc2ccccc2O1,inactive
11,COc1ccc(C(=O)NC2CCCc3c2cnn3-c2cccc(C)c2C)c(OC)n1 (centres undefined),17.8 µM (active)
12,COc1ccc(NC(=O)N2CC3(CCN(C(=O)c4cccn4C)CC3)C2)cc1,inactive
13,C#CCCCCCCCCCCCCCCCC(=O)O,inactive
14,COCCCNC(=O)c1ccc(NC(=O)c2nsc3ccccc23)cc1,inactive
15,COc1ccc(-c2nc3ccccc3s2)cc1NC(=O)COc1ccccc1C,inactive
16,Cc1ccn2c(c1)nc(=O)c1cc(S(=O)(=O)N3CCC(C)CC3)ccc12,11.2 µM (active)
17,CNc1cc(-c2c(C)noc2C)ncn1,inactive
18,c1ccc(-c2cnc(CN3CCN(c4ccccc4)CC3)o2)cc1,inactive
19,Cc1ccc(COC(=O)CN2C(=O)NC3(CCCC3)C2=O)cc1,inactive
20,CCOC(=O)N1CCN(Cc2ccc3c(c2)CN(C(=O)c2cccc(-n4cccn4)c2)CCO3)CC1,inactive
21,CN1CCN(C(=O)O[C@@H]2c3nccnc3C(=O)N2c2ccc(Cl)cn2)CC1,inactive
22,c1ccc2c(Nc3ccncc3)nc(-c3ccc4c(c3)OCO4)nc2c1,inactive
23,COc1ccc(Cl)cc1-n1c(CCC(=O)O)ccc1-c1ccc(C)cc1,inactive
24,CCOC(=O)C1=C(c2ccccc2)Nc2ncnn2C1c1ccc(Cl)cc1 (centres undefined),inactive

row,Structure (SMILES),Potency
1,CCCCNC(=O)c1ccc2c(c1)NC(=O)C(C(C)C)N2 (centres undefined),inactive
2,COc1cccc(N2CCN(C3CC(=O)N(c4ccc(Cl)cc4)C3=O)CC2)c1 (centres undefined),inactive
3,CCCCN(CC(=O)NC(C)(C)C)C(=O)C(=O)Nc1ccc2c(c1)OCCO2,inactive
4,COc1ccc(Nc2cc(C(=O)NCCCN(C)c3ccccc3)c3ccccc3n2)c(OC)c1,inactive
5,COc1cccc(-c2nc3ccc(N4CCN(C)CC4)cc3[nH]2)c1,14.1 µM (active)
6,Cc1nc2cc(NC(=O)[C@@H]3C[C@@H](Sc4ccccn4)CN3Cc3ccccc3C)ccc2s1,inactive
7,COc1ccccc1CNc1nc(-c2c(C)noc2C)nc2ccccc12,inactive
8,CCOC(=O)C1CCCN(C(=O)c2cncc(Br)c2)C1 (centres undefined),inactive
9,O=C(Nc1cc(-c2nc3ccccc3o2)ccc1Cl)c1cc([N+](=O)[O-])ccc1N1CCOCC1,inactive
10,CC(=CCOc1ccc2ccc(=O)oc2c1)C1=CC(=O)C(C)(C)O1,28.2 µM (active)
11,COc1ccccc1Cc1c(-c2ccc(Cl)cc2)nc2c3ccccc3ccn12,inactive
12,CCCn1ccc2c(OCC(=O)NCc3ccc(F)cc3)cccc2c1=O,inactive
13,C=CCOc1ccc(/C=C2\SC(=S)N(CCC(=O)O)C2=O)cc1,1 µM (active)
14,O=C(Nc1ccc(CSc2ccccc2)cc1)c1ccc(CN2CCOCC2)cc1,5.01 µM (active)
15,COCCn1c(=O)c(-c2ccc(OC)cc2)nc2cnc(Oc3cccc(Cl)c3)nc21,inactive
16,Cc1cccc(CNC(=O)c2cnn(-c3nccc(-c4ccccc4F)n3)c2C2CC2)n1,inactive
17,O=C(OCc1ccccc1F)c1ccc2c(c1)OCCO2,inactive
18,Cc1cnc(C(=O)N2CCOc3ccc(CN4CCCC(C(=O)c5cccnc5)C4)cc3C2)[nH]1 (centres undefined),inactive
19,CCn1c(=O)c2ccccc2n(CC(=O)N2CCCc3ccccc32)c1=O,inactive
20,Cc1cccc(CNc2cc(-c3ccccc3Cl)ncn2)c1,inactive
21,CC(=O)N1CCCc2cc(S(=O)(=O)N3CCC(C(=O)NC4CCCCC4)CC3)ccc21,inactive
22,CCNc1ncc2ncc(=O)n(CCc3ccccc3)c2n1,inactive
23,Cc1sc2nc(-c3ccccc3F)oc(=O)c2c1C,inactive
24,Cc1ccc(NC(=O)CN2c3ccccc3S(=O)(=O)c3ccccc32)cc1F,inactive

row,Structure (SMILES),Potency
1,O=C(CSc1ncc(CO)n1Cc1ccc(F)cc1)NCc1ccco1,inactive
2,COc1ccc(-c2cc(C(=O)Nc3sc4c(c3C(N)=O)CCCC4)no2)cc1,inactive
3,Cc1nc2cnc(N3CCNCC3)nc2n(Cc2ccc(F)cc2)c1=O,inactive
4,Cc1cc(C)cc(Oc2nc3c(C)cccn3c(=O)c2/C=C(\C#N)C(=O)NC2CCS(=O)(=O)C2)c1 (centres undefined),22.4 µM (active)
5,CCn1c2ccccc2c2cc(NC(=O)COc3ccc(C)cc3C)ccc21,inactive
6,Cc1ccccc1OCC(=O)Nc1ccc(N2CCN(C(=O)C(C)C)CC2)c(Cl)c1,14.1 µM (active)
7,CCCCn1c(SCC(=O)N2CCCC2=O)nc2cc(S(N)(=O)=O)ccc21,inactive
8,COc1ccccc1CNc1ncnc2ccc(-c3ccc4c(c3)OCO4)cc12,inactive
9,O=C(CC(c1cccs1)N1Cc2ccccc2C1=O)Nc1ccc(F)cc1F (centres undefined),inactive
10,COc1ccc(-c2nc3cnc(N(C)C)nc3n(Cc3cccs3)c2=O)cc1,inactive
11,COc1cc(=O)n2c(c1C(=O)NC(C)c1ccco1)CCN(C(=O)c1cn3ccc(C)cc3n1)CC2 (centres undefined),inactive
12,COc1cccc(-c2ccc(O)c(CNC3CN4CCC3CC4)c2)n1 (centres undefined),inactive
13,CC(=O)N(CN1C(=O)C2C3C=CC(C3)C2C1=O)c1cccc(Cl)c1 (centres undefined),inactive
14,COc1cc(Cl)c(C)cc1Nc1nnc(-n2nc(C)cc2C)c2ccccc12,inactive
15,Cc1cccc(Cc2c(C)nc3nc(SCc4ccccc4Cl)nn3c2C)c1,inactive
16,CNc1ccc(-c2nc(-c3ccccc3C)no2)cc1[N+](=O)[O-],inactive
17,COc1ccc(CCC(=O)c2c(O)cc(OC3OC(CO)C(O)C(O)C3O[C@@H]3OC(C)C(O)C(O)C3O)cc2O)cc1O (some centres undefined),inactive
18,CN(C)S(=O)(=O)c1ccc(C(=O)NCC(C)(C)N2CCOCC2)cc1,inactive
19,CCOc1ccc(N(Cc2ccccc2)C(=O)c2nc(S(C)(=O)=O)ncc2Cl)cc1,15.8 µM (active)
20,COc1ccc2c(c1)CCc1cnc(-n3ncc(C(=O)NCCN4CCOCC4)c3C)nc1-2,inactive
21,Cc1cc(C)cc(CN2CCc3nnc(C(NS(C)(=O)=O)C(C)C)n3CC2)c1 (centres undefined),inactive
22,O=C1NS(=O)(=O)c2ccccc21,inactive
23,Cc1cccc(Nc2cc(C)nc(-n3nc(C)cc3C)n2)c1,inactive
24,CC(C)CNc1ncnc2c1cnn2Cc1ccc(Cl)cc1,inactive

row,Structure (SMILES),Potency
1,COc1ccccc1NC(=O)c1oc2ccccc2c1NC(=O)COc1ccccc1OC,inactive
2,CC1(C)CC(N2CCN(C(c3ccccc3)c3ccccc3)CC2)=CC(=[N+]2CCCCC2)C1,2.82 µM (active)
3,COc1ccc(C)cc1NC(=O)CCc1c(C)nn(-c2ccc(N3CCOCC3)nn2)c1C,inactive
4,c1ccc(CCCCN2CCC(c3ccccc3)CC2)cc1,inactive
5,COc1cccc(C(=O)NC(=O)Nc2nc(C)cc(C(F)(F)F)n2)c1,inactive
6,Cc1nc(/N=C(\N)NC(=O)NC2CCCCC2)nc2ccccc12,31.6 µM (active)
7,COc1ccc(OCc2ccc(-c3nc(C#N)c(N4CCN(c5ccccc5)CC4)o3)o2)cc1,inactive
8,Cc1ccc(C(=O)NNC(=O)OC(C)(C)C)c(Cl)c1,inactive
9,CC(=O)Nc1cc(C(=O)N2CCc3c(Cl)cccc3C2)cc2ncn(CCc3ccccn3)c12,inactive
10,CCCNc1ncnc2c1c(-c1ccccc1)cn2-c1ccc(OCC)cc1,inactive
11,O=C(CCCC(=O)N1CCN(c2cccc(Cl)c2)CC1)c1ccccc1,inactive
12,CCCC1OC23CCCCC2C(C#N)(C#N)C1(C#N)C(=N)O3 (centres undefined),20 µM (active)
13,CNC(=O)N1c2ccccc2C=Cc2ccccc21,inactive
14,CCCOc1ccc(C(=O)C(CCC(CNCC)C(=O)c2ccc(OCCC)cc2)CNCC)cc1 (centres undefined),28.2 µM (active)
15,NS(=O)(=O)c1ccc(CCNC(=O)CN2C(=O)c3ccccc3S2(=O)=O)cc1,inactive
16,NC1=CC(=O)C(=O)c2cccnc21,39.8 µM (active)
17,COc1ccc(Nc2ncc(C(=O)Nc3cc(C)ccc3OC)c3ccccc23)cc1,inactive
18,CC(=O)N1CCCc2cc(S(=O)(=O)N3CCCC(C(=O)N4CCN(c5cccc(Cl)c5)CC4)C3)ccc21 (centres undefined),17.8 µM (active) and 12.6 µM (active)
19,CCOC(=O)[C@]12Cc3ccccc3[C@H]1N(C1CCCCC1)C(=O)c1cc(OC)ccc12,10 µM (active)
20,C/C=C/c1ccc(OCC(=O)OCC(=O)Nc2c(C)nn(-c3ccccc3)c2C)c(OC)c1,inactive
21,CC(=O)Nc1ccc(-c2csc(NC(=O)Nc3ccccc3)n2)cc1,15.8 µM (active)
22,CCN(CC(=O)NC1CCS(=O)(=O)C1)S(=O)(=O)c1ccccc1 (centres undefined),inactive
